Unmarked numbers belong to inactive results. Inconclusive results are not listed. Where a call stands in place of a potency, no number is given. Calls of active or inactive are those of the source. Unless noted, calls follow the shape of the full dose curve.
Columns and labels:
[1] = Nuclear factor erythroid 2-related factor 2/antioxidant responsive element (Nrf2/ARE) small molecule agonists: qHTS cell viability counter screen in human keratinocytes (AID 1919968; active = well fitted curve in the direction sought with a large enough effect in the repeat runs; an effect the other way counts as inactive or inconclusive; also: nearly all actives have a fitted effect of over 55% in size)
Procedure, shortened: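 CellTiter-Fluor fluorescence, read 1 h after reagent, gave viability in the same wells as the ARE-luciferase assay. KeratinoSens cells (1,500/well) had 23 h compound exposure at 37 C/5% CO2 following 5 h plating.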

[2] = Nuclear factor erythroid 2-related factor 2/antioxidant responsive element (Nrf2/ARE) small molecule agonists: luciferase reporter gene qHTS assay in human keratinocytes (AID 1919969); also: nearly all actives have a fitted effect of over 35% in size
[3] = target: Gonadotropin-releasing hormone receptor (Homo sapiens) (UniProt P30968); assay: Human gonadotropin-releasing hormone receptor (GnRHR) small molecule agonists, calcium flux assay in GnRHR-HEK293 cells (AID 1920063); also: nearly all actives have a fitted effect of over 35% in size
Procedure, shortened: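 Agonist mode: compounds at 15 concentrations, in triplicate, went onto calcium dye-loaded GnRHR-HEK293 cells. Intracellular calcium was then followed as 480/540 nm fluorescence at 1 s intervals over 3 min.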

[4] = target: KiSS-1 receptor (Homo sapiens) (UniProt Q969F8); assay: Human kisspeptin (KISS1R) small molecule agonists, calcium flux assay in KISS1R-HEK293 cells (AID 1920064; active = well fitted curve in the direction sought with a large enough effect in the repeat runs; an effect the other way counts as inactive or inconclusive)
Procedure, shortened: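 Agonist mode: intracellular calcium rise tracked at 1 s intervals over 3 min (480/540 nm) immediately after compound addition to dye-loaded KISS1R-HEK293 stable cells. Each compound tested at 15 concentrations in triplicate.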

[5] = G protein-coupled receptor (GPCR) small molecule agonists, calcium flux assay: HEK293 wild type cell line counter screen (AID 1920065)
Procedure, shortened: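 Calcium flux counter screen: compound added in agonist mode at 15 concentrations in triplicate to dye-loaded parental HEK293 cells. Fluorescence (480/540) read kinetically for 3 min; ATP served as positive control.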

[6] = p53 small molecule agonists, cell-based qHTS assay with human liver microsomes (AID 1963577)
Procedure, shortened: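 Compounds act here after metabolic activation: human liver microsomes and NADPH, both at 0.5 mg/mL final, were co-added to p53RE-bla cells. Incubation ran 16 h at 37 C, followed by LiveBLAzer detection.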

[7] = p53 small molecule agonists, cell-based qHTS assay with rat liver microsomes (AID 1963578)
Procedure, shortened: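 Read-out is beta-lactamase reporter fluorescence (LiveBLAzer, 2 h, room temperature, dark) in p53RE-bla cells treated 16 h at 37 C with compound, rat liver microsomes and NADPH, both 0.5 mg/mL final.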

[8] = p53 small molecule agonists, cell-based qHTS assay with human liver microsomes: qHTS cell viability counter screen (AID 1963579); also: nearly all actives have a fitted effect of over 45% in size
Procedure, shortened: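 Cells carrying the p53 response-element beta-lactamase reporter are treated for 16 h at 37 C with test compounds in the presence of human liver microsomes and NADPH (both 0.5 mg/mL final); ATP-based CellTiter-Glo luminescence then reports viability.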

[9] = p53 small molecule agonists, cell-based qHTS assay with rat liver microsomes: qHTS cell viability counter screen (AID 1963580); also: nearly all actives have a fitted effect of over 45% in size
Procedure, shortened: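 Cytotoxicity counter screen: intracellular ATP read by CellTiter-Glo luminescence in the p53 reporter wells. HCT-116 p53RE-bla cells were treated for 16 h at 37 C alongside rat liver microsomes and NADPH, each 0.5 mg/mL final.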

[10] = p53 small molecule agonists, cell-based qHTS assay: qHTS cell viability counter screen (AID 1963581); also: nearly all actives have a fitted effect of over 45% in size
Procedure, shortened: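 Counter screen read by CellTiter-Glo luminescence (ATP content, 30 min at room temperature), run in the same wells as the beta-lactamase reporter read. HCT-116 p53RE-bla cells saw compounds for 16 h at 37 C.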

[11] = p53 small molecule agonists, cell-based qHTS assay (AID 1963582; active = well fitted activation curve with a large enough effect in the signal ratio in the repeat runs, not every such curve was filed as active; the % refers to the signal ratio)
Procedure, shortened: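 Read-out is beta-lactamase FRET fluorescence after 2 h at room temperature with LiveBLAzer B/G substrate. p53 response element-bla cells were treated 16 h at 37 C with compounds in DMSO, added 5 h after seeding.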

[12] = target: 5-hydroxytryptamine receptor 2A (Homo sapiens) (UniProt P28223); assay: 5-hydroxytryptamine receptor 2A (HTR2A) small molecule antagonists, cell-based qHTS assay (AID 1963586); also: nearly all actives have a fitted effect of over 45% in size
Procedure, shortened: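 CHO cells stably expressing human HTR2A were plated for 18 h at 37 C, then loaded with calcium dye for 1 h. Compounds were preincubated 5 min at room temperature before DOI (4 nM solution) was added. Kinetic fluorescence was read for 3 min.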

[13] = target: 5-hydroxytryptamine receptor 2A (Homo sapiens) (UniProt P28223); assay: 5-hydroxytryptamine receptor 2A (HTR2A) small molecule agonists, cell-based qHTS assay (AID 1963587); also: nearly all actives have a fitted effect of over 30% in size
Procedure, shortened: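 Kinetic calcium-flux fluorescence (2 min, 1 sec intervals) after compound addition in agonist mode. HTR2A-CHO cells were cultured 18 h, then dye-loaded 1 h at 37 C.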

[14] = target: Muscarinic acetylcholine receptor M1 (Homo sapiens) (UniProt P11229); assay: Cholinergic receptor muscarinic 1 (CHRM1) small molecule antagonists, cell-based qHTS assay (AID 1963588); also: nearly all actives have a fitted effect of over 40% in size; also: potency is read from the fitted curve at half-maximal effect
Procedure, shortened: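 Compounds were tested at 15 concentrations in three independent runs. Dye-loaded CHRM1-CHO cells were exposed 5 min at room temperature before stimulation by acetylcholine added at 50nM. Intracellular calcium was read kinetically on FDSS for 3 min.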

[15] = target: Muscarinic acetylcholine receptor M1 (Homo sapiens) (UniProt P11229); assay: Cholinergic receptor muscarinic 1 (CHRM1) small molecule agonists, cell-based qHTS assay (AID 1963589); also: nearly all actives have a fitted effect of over 35% in size
Procedure, shortened: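 Agonist-mode calcium-flux screen: compounds at 15 concentrations, three independent runs, were pin-transferred onto dye-loaded human CHRM1-CHO cells. Fluorescence was then recorded kinetically every second over minutes.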

[16] = cAMP Responsive Elements (CRE) small molecule agonists, cell-based qHTS assay (AID 1963590)
Procedure, shortened: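 Agonist mode: compound added to CRE-bla HEK 293T cells (2,000/well, 18 h after plating) for 3 h at 37 C/5% CO2. Reporter activity detected via FRET beta-lactamase substrate, 2 h room-temperature loading.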

[17] = cAMP Responsive Elements (CRE) small molecule antagonists, cell-based qHTS assay (AID 1963591; active = well fitted inhibition curve with a large enough effect in the signal ratio in the repeat runs, not every such curve was filed as active; the % refers to the signal ratio)
Procedure, shortened: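 Antagonist mode: compounds are added alongside the adenylyl cyclase activator NKH477 (0.25 uM final) to CRE-bla HEK293T cells for 3 h. LiveBLAzer FRET substrate, 2 h at room temperature, reports bla expression.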

[18] = target: Beta-2 adrenergic receptor (Homo sapiens) (UniProt P07550); assay: Adrenergic beta2 receptor (ADRB2) small molecule antagonists, cell-based qHTS assay (AID 1963592); also: series mostly up to about 92 µM; nearly all actives have a fitted effect of over 50% in size
Procedure, shortened: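 Assay format: CHO-ADRB2 cells, 18-20hr seeding at 37C/5% CO2, then compound plus 1nM isoproterenol agonist mix for 0.5hr RT. Homogeneous time-resolved fluorescence cAMP detection after 1hr, expressed as 665/615 nm ratio.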

[19] = target: D(2) dopamine receptor (Homo sapiens) (UniProt P14416); assay: Dopamine D2 receptor (DRD2) small molecule agonists, cell-based qHTS assay (AID 1963594); also: nearly all actives have a fitted effect of over 35% in size
Procedure, shortened: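 cAMP accumulation in DRD2-HEK293 cells measured by HTRF after 1 h detection; compounds added 10 min before NKH477 (200nM […]) forskolin-analogue stimulation, 30 min at room temperature, with Ro20-1724 present at 0.1 mM final.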

[20] = target: D(2) dopamine receptor (Homo sapiens) (UniProt P14416); assay: Dopamine D2 receptor (DRD2) small molecule antagonists, cell-based qHTS assay (AID 1963595; active = well fitted inhibition curve with a large enough effect in the signal ratio in the repeat runs, with a control signal flat; the % refers to the signal ratio)
Procedure, shortened: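 Cells were plated and grown for 24 h at 37 °C. Ro20-1724 (0.1 mM final) went in first, then compound for 10 min. NKH477 (200 nM) with quinpirole (12 nM) followed for 30 min at RT, then HTRF detection reagents for 1 h.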

Chain of KiSS-1 receptor (Homo sapiens) (Q969F8 whole entry, looked up): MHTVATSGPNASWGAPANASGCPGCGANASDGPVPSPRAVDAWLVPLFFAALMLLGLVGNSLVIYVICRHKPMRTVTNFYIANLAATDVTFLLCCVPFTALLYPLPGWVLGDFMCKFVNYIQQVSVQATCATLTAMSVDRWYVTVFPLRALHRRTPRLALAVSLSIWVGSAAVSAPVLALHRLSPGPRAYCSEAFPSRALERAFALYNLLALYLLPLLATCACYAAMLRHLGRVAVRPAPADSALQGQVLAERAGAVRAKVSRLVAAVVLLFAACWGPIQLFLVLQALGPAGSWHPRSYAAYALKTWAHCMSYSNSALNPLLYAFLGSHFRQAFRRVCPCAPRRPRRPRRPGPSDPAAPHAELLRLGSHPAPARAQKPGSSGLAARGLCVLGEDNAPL
Chain of D(2) dopamine receptor (Homo sapiens) (P14416 whole entry, looked up): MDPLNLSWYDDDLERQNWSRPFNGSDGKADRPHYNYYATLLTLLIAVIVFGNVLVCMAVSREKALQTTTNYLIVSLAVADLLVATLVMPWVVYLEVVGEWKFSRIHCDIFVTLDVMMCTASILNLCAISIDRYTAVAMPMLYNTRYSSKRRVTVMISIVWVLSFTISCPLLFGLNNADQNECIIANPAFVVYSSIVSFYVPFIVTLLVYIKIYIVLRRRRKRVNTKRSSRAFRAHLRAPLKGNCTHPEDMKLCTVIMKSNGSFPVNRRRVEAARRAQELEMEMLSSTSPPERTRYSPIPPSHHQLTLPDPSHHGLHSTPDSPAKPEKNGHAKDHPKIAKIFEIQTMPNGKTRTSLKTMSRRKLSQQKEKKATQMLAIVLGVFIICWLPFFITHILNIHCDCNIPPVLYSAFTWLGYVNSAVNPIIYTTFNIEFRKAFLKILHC
Chain of 5-hydroxytryptamine receptor 2A (Homo sapiens) (P28223 whole entry, looked up): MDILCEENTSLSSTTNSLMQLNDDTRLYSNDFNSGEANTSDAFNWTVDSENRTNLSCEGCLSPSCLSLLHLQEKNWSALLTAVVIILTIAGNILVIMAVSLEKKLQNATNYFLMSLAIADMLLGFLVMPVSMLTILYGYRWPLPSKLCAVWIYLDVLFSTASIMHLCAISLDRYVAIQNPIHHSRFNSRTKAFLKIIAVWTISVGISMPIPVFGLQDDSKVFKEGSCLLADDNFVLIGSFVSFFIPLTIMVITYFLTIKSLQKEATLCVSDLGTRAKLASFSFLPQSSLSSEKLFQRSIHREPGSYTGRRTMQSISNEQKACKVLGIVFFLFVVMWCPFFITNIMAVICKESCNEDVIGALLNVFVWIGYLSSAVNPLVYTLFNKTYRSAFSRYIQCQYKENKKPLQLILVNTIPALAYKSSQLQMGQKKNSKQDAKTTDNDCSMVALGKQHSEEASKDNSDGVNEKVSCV
Chain of Muscarinic acetylcholine receptor M1 (Homo sapiens) (P11229 whole entry, looked up): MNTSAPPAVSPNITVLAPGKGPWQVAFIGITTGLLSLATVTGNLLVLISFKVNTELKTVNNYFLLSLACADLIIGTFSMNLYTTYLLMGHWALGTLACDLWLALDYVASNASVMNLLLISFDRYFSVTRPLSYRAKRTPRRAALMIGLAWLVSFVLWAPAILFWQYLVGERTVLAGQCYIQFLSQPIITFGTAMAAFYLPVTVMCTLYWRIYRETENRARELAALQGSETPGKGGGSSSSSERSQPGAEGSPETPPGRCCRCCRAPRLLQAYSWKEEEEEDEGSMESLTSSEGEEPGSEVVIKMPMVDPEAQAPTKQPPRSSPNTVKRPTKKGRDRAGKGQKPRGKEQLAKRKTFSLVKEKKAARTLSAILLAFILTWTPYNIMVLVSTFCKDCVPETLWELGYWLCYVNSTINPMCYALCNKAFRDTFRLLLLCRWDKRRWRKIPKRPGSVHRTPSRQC
Chain of Gonadotropin-releasing hormone receptor (Homo sapiens) (P30968 whole entry, looked up): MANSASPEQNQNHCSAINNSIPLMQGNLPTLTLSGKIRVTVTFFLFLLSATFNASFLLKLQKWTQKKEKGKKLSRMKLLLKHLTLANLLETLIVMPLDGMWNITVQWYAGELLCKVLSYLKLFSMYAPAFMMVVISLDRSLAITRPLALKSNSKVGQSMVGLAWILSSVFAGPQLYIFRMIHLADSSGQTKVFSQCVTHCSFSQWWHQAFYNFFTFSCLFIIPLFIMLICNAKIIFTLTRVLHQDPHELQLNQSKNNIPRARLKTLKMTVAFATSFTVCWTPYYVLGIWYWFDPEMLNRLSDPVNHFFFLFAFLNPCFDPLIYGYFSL
Chain of Beta-2 adrenergic receptor (Homo sapiens) (P07550 whole entry, looked up): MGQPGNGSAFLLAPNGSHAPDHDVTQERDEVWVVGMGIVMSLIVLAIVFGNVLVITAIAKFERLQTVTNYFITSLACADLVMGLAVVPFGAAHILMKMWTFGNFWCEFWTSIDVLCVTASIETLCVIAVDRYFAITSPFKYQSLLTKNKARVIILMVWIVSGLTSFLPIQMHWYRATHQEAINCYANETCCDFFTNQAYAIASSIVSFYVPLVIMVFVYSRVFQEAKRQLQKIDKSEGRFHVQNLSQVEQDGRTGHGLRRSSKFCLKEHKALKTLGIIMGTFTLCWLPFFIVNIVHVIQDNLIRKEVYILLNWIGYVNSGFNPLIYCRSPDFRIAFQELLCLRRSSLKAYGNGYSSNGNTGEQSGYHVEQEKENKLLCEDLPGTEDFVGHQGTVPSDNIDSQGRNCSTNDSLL

SMILES | Potency [1] | Potency [2] | Potency [3] | outcome [4] | outcome [5] | Potency [6] | Potency [7] | Potency [8] | Potency [9] | Potency [10] | Potency [11] | Potency [12] | Potency [13] | Potency [14] | Potency [15] | Potency [16] | Potency [17] | Potency [18] | Potency [19] | Potency [20]
CO[Si](CCC1CCC2OC2C1)(OC)OC (stereo not given) | inactive | inactive | inactive | inactive | inactive | inactive | inactive | inactive | inactive | inactive | inactive | inactive | inactive | inactive | inactive | inactive | inactive | inactive | inactive | inactive
CCCCCCCCCCCCCCCCC(=O)O | inactive | inactive | inactive | inactive | inactive | inactive | inactive | inactive | inactive | inactive | inactive | inactive | inactive | inactive | inactive | inactive | inactive | inactive | inactive | inactive
CCCCCO | inactive | inactive | inactive | inactive | inactive | inactive | inactive | inactive | inactive | inactive | inactive | inactive | inactive | inactive | inactive | inactive | inactive | inactive | inactive | inactive
Cn1nnc2c(C(N)=O)ncn2c1=O | inactive | inactive | inactive | inactive | inactive | inactive | inactive | inactive | inactive | inactive | inactive | inactive | inactive | inactive | inactive | inactive | inactive | inactive | inactive | inactive
NC(=O)CC[C@@H](N)C(=O)O | inactive | inactive | inactive | inactive | inactive | inactive | inactive | inactive | inactive | inactive | inactive | inactive | inactive | inactive | inactive | inactive | inactive | inactive | inactive | inactive
Cc1cccc(C)c1NC(=O)c1cc(S(N)(=O)=O)c(Cl)cc1O | inactive | inactive | inactive | inactive | inactive | inactive | inactive | inactive | inactive | inactive | inactive | inactive | inactive | 3.3 nM (active) | inactive | inactive | inactive | inactive | inactive | inactive

Reference: PubChem BioAssay (Tox21)
